Laboratory results published in PubChem BioAssay.
Active and inactive are the calls of the source.

How the values were obtained:
[1] = tested on: Wnt5a (protein binding on small-molecule microarray); assay: Wnt5a binders on small-molecule microarray, primary screen, biophysical, 635/667 nm fluorescence (AID 1142); details: 635 nm fluorescence, higher = more signal;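 further: fluorescence read at 667 nm with signal to noise per printed feature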
[2] = cell viability in Huh7 cells, primary screen, cytotoxicity control for HCV replication inhibitor project, CellTiter-Glo luminescence, basal, 48 h (AID 1143); details: Huh7 HCV replicon, higher = more signal, called active from +8 up or from −8 down;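 further: Huh7 hepatoma cells carrying a hepatitis C replication reporter with no stimulus; test concentration not given here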
[3] = CREB reporter modulators without forskolin, primary screen, cell-based, PC12, CRE-LacZ reporter, unstimulated (AID 1145); details: no forskolin, luminescence, 4.5 h, higher = more signal, called active from +8 up or from −8 down
[4] = CREB reporter modulators under forskolin, primary screen, cell-based, PC12, CRE-LacZ reporter, forskolin-stimulated (AID 1146); details: luminescence, 4.5 h, higher = more signal, called active from +8 up or from −8 down;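 further: PC12 cells with 6xCRE LacZ reporter stimulated by forskolin 10 µM; beta-galactosidase reporter signal reflecting CREB driven transcription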
[5] = target: Streptavidin (Streptomyces avidinii) (UniProt P22629); assay: streptavidin binders on small-molecule microarray, primary screen, artefact control for SMM compound annotation, biophysical, 635/667 nm fluorescence (AID 1147); details: streptavidin binding, higher = more signal;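 further: signal reflects streptavidin binding to arrayed compounds as a control protein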
Sequence of Streptavidin (Streptomyces avidinii) (P22629 whole entry, looked up): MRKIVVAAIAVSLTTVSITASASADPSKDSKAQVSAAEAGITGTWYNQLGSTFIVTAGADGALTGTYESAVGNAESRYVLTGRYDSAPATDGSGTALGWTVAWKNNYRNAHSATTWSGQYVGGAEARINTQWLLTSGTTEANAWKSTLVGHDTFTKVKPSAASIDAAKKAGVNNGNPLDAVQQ

[6] = small-molecule binders of probe aInhba, primary screen, biochemical, small-molecule microarray, 635/667 nm fluorescence (AID 1148); details: higher = more signal;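 further: score merges 667nm spot fluorescence with signal-to-noise for antibody binding to printed compounds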
Torsin-1A (Homo sapiens) [7] = target: Torsin-1A (Homo sapiens) (UniProt O14656); assay: torsin A binders from cell lysate, primary screen, small-molecule microarray, wild-type, 635/667 nm (AID 1149); details: COS7 hTOR1A-WT lysate, 635 nm fluorescence, higher = more signal
Sequence of Torsin-1A (Homo sapiens) (O14656 whole entry, looked up): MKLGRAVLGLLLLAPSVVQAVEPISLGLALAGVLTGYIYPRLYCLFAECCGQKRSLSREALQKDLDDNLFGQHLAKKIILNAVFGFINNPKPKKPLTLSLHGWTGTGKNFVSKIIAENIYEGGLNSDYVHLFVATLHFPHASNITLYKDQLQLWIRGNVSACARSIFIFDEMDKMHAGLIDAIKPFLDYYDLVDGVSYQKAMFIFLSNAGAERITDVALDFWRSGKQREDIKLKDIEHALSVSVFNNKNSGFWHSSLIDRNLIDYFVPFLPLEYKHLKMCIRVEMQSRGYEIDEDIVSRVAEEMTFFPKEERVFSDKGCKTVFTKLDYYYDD

Torsin-1A (Homo sapiens) [8] = target: Torsin-1A (Homo sapiens) (UniProt O14656); assay: small-molecule binders of mutant TOR1A in lysate, primary screen, cell lysate, small-molecule microarray, COS7 lysate, 635/667 nm fluorescence (AID 1150); details: COS7 hTOR1A mutant lysate, 635 nm fluorescence, higher = more signal;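 further: score pools 667 nm emission and signal to noise measuring lysate protein binding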
[9] = tested on: Sonic hedgehog protein (Shh); assay: small-molecule binders of Shh protein, primary screen, biochemical, small-molecule microarray, 635/667 nm fluorescence (AID 1151); details: small-molecule microarray binding, 635 nm fluorescence; higher = more signal;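 further: Shh protein binding to compounds spotted on small-molecule microarray slides; score combines spot fluorescence intensity with signal-to-noise across triplicate slides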
[10] = E. coli DRC41 culture turbidity changes, primary screen, E. coli filamentation inducer project, strain DRC41, OD650, 48 h (AID 1152);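 further: E. coli MC1000 strain DRC41 lacking acrAB efflux pump and sulA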; details: E. coli DRC41 (acrAB sulA), higher = more signal, called active from +8 up or from −8 down
[11] = small-molecule binders of probe aLefty1, primary screen, biochemical, small-molecule microarray, 635/667 nm fluorescence (AID 1153); details: higher = more signal;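 further: score merges spot fluorescence with signal-to-noise ratio from the scanned slide images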
[12] = PSAC antagonists in infected red cells, primary screen, cell-based, P. falciparum Indochina, OD700, 1 h (AID 1154); details: P. falciparum Indochina infected RBC osmotic lysis, higher = more signal, called active from +8 up or from −8 down
[13] = PSAC antagonists in infected red cells, primary screen, cell-based, P. falciparum Indochina, OD700, 2 h (AID 1155);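 further: lysis reports solute entry through the parasite surface anion channel PSAC; channel blockers reduce lysis of infected cells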; details: P. falciparum Indochina infected erythrocytes, osmotic lysis OD700; higher = more signal, called active from +8 up or from −8 down
[14] = osmotic lysis modulators in infected erythrocytes, primary screen, PSAC antagonist project, cell-based, P. falciparum Indochina, OD700, 3 h (AID 1156); details: higher = more signal, called active from +8 up or from −8 down
[15] = PSAC antagonists in infected red cells, primary screen, cell-based, P. falciparum Indochina, OD700, 18 h (AID 1157); details: P. falciparum Indochina infected erythrocytes, osmotic lysis OD700, 18 h; higher = more signal, called active from +8 up or from −8 down
[16] = modulators of S6 phosphorylation in cells, primary screen, cell-based, A549, cytoblot, luminescence, serum-stimulated (AID 1158); details: A549 phospho-S6 cytoblot, 5 h, higher = more signal;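 further: serum-stimulated A549 lung adenocarcinoma cells; signal is phosphorylated S6 detected by cytoblot immunostaining with HRP secondary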
[17] = target: NADPH oxidase 2 (Homo sapiens) (UniProt P04839); assay: NOX2-dependent H2O2 signal modulators, primary screen, NOX inhibitor project, cell-based, HEK293-NOX2, PMA-stimulated, Amplex Red fluorescence (AID 1159); details: 45 min, higher = more signal, called active from +8 up or from −8 down; further: test concentration not given here
Sequence of NADPH oxidase 2 (Homo sapiens) (P04839 whole entry, looked up): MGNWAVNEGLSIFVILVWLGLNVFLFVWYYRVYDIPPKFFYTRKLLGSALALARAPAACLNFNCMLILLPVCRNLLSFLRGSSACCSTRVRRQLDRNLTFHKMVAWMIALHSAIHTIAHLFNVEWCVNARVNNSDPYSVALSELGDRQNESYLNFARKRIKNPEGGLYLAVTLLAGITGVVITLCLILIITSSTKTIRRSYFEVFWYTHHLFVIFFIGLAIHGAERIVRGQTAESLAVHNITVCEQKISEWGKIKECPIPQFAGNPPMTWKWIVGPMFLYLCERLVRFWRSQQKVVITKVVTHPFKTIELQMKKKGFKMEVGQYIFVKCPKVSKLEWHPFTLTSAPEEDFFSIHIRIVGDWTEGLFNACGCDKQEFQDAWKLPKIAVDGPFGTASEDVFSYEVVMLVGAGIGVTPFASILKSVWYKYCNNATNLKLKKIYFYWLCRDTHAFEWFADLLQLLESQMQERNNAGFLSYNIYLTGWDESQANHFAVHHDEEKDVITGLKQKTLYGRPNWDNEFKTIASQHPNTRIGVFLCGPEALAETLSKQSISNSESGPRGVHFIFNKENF

[18] = target: NADPH oxidase 4 (Homo sapiens) (UniProt Q9NPH5); assay: NOX4-dependent H2O2 signal modulators, primary screen, NOX inhibitor project, cell-based, HEK293-NOX4, tetracycline-induced, Amplex Red fluorescence (AID 1160); details: 45 min, higher = more signal, called active from +8 up or from −8 down
Sequence of NADPH oxidase 4 (Homo sapiens) (Q9NPH5 whole entry, looked up): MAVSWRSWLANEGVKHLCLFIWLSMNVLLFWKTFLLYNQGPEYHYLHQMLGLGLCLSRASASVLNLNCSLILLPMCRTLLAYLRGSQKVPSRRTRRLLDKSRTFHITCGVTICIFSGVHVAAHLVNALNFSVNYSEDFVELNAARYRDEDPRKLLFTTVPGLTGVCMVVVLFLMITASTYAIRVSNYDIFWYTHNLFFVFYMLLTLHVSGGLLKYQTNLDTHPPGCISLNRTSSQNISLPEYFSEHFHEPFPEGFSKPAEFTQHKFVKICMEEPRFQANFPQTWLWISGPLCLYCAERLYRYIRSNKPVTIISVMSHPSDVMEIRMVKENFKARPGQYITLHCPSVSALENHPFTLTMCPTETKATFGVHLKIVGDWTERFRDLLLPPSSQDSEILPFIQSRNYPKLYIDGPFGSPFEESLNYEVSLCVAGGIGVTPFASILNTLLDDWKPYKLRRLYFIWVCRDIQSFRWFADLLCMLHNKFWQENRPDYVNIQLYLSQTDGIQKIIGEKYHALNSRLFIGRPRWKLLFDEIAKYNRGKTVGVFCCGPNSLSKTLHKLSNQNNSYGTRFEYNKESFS

[19] = target: NADPH oxidase 5 (Homo sapiens) (UniProt Q96PH1); assay: NOX5-dependent H2O2 signal modulators, primary screen, NOX inhibitor project, cell-based, HEK293-NOX5, Amplex Red fluorescence (AID 1161); details: HEK293-NOX5, ionomycin, 45 min, higher = more signal
Sequence of NADPH oxidase 5 (Homo sapiens) (Q96PH1 whole entry, looked up): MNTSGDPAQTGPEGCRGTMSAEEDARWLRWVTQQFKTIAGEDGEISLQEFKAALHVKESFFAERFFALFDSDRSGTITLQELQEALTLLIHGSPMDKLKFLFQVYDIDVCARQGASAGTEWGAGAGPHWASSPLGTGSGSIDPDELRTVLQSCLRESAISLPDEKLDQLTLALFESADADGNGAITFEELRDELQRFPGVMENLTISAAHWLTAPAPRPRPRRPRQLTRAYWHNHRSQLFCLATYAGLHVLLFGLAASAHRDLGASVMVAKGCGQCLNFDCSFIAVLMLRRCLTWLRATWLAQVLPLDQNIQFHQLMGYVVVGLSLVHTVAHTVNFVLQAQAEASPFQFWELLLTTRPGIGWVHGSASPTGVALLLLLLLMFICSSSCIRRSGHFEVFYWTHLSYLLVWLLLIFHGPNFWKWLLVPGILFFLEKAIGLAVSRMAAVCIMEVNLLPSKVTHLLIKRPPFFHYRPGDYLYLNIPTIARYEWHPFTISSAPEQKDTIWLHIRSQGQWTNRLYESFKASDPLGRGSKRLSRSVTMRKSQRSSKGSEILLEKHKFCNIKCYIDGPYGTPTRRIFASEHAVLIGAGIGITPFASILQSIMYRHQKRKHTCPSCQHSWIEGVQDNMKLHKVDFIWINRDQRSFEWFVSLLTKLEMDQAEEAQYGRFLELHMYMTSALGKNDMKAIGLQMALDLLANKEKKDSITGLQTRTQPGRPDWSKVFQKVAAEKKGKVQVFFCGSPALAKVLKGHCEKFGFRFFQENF

Structure (SMILES)	composite z-score [1]	z-score [2]	z-score [3]	z-score [4]	composite z-score [5]	composite z-score [6]	composite z-score (Torsin-1A (Homo sapiens) [7])	composite z-score (Torsin-1A (Homo sapiens) [8])	composite z-score [9]	z-score [10]	composite z-score [11]	z-score [12]	z-score [13]	z-score [14]	z-score [15]	z-score [16]	z-score [17]	z-score [18]	z-score [19]
CCN1C(C)=C(C(=O)OC)[C@@H](c2ccccc2)N2C(=O)[C@@]3(C(=O)OC)O[C@@]12[C@@H]1C(=O)N(C)C(=O)[C@@H]13	0.601	-0.674 (inactive)	0.922 (inactive)	-1.21 (inactive)	0.233	-0.157	0.587	0.368	0.971	-0.871 (inactive)	-0.0954	0.339 (inactive)	-1.13 (inactive)	0.0125 (inactive)	-1.65 (inactive)	0.629	1.52 (inactive)	-1.65 (inactive)	-0.267
CC/C=C/C(=O)N(C[C@@H]1CCCO1)[C@@H]1CC(C(=O)NCCO)=C[C@H](Oc2c(I)cc(CO)cc2OC)[C@H]1O	-0.0308	-1.97 (inactive)	0.858 (inactive)	-2.41 (inactive)	-0.0512	-0.128	0.553	0.267	0.239	1.24 (inactive)	0.135	1.05 (inactive)	-0.433 (inactive)	1.31 (inactive)	-1.48 (inactive)	1.98	-0.425 (inactive)	1.5 (inactive)	1.2
CSCC[C@@H]1NC(=O)CC=C[C@@H](C)COC(=O)[C@H](CCSC)NC(=O)CC=C[C@@H](C)COC1=O	0.119	-3.38 (inactive)	-0.389 (inactive)	-0.837 (inactive)	-0.563	-0.146	0.138	0.291	0.493	-0.77 (inactive)	-0.0559	-0.138 (inactive)	-0.774 (inactive)	-1.73 (inactive)	-1.85 (inactive)	0.214	-1.26 (inactive)	0.731 (inactive)	1.5
CCN1C(C)=C(C(=O)OC)[C@@H](c2ccccc2)N2C(=O)[C@@]3(C(=O)OC)O[C@@]12[C@@H]1C(=O)N(c2ccccc2)C(=O)[C@@H]13	0.313	-1.77 (inactive)	0.384 (inactive)	-1.28 (inactive)	0.424	-0.211	0.224	0.644	0.798	0.325 (inactive)	0.0166	0.69 (inactive)	-0.39 (inactive)	0.0305 (inactive)	-1.08 (inactive)	0.422	-0.816 (inactive)	0.267 (inactive)	-0.283
CO[C@H]1COC(=O)CC=C[C@H](C)[C@@H](OC)COC(=O)[C@H](Cc2ccccc2)NC(=O)CC=C[C@@H]1C	-0.359	-0.89 (inactive)	0.248 (inactive)	-0.802 (inactive)	-0.234	-0.408	0.45	0.593	2.05	-0.76 (inactive)	-0.183	-0.235 (inactive)	-0.912 (inactive)	0.959 (inactive)	-2.2 (inactive)	0.659	0.93 (inactive)	-1.49 (inactive)	0.404
COCCCNC(=O)[C@@]1(Sc2ccc(C)cc2)CC(=O)N(Cc2cc(C(F)(F)F)cc(C(F)(F)F)c2)[C@@H]1c1ccc(CO)cc1I	-0.265	-1.47 (inactive)	1.01 (inactive)	0.264 (inactive)	-0.713	-0.123	-0.083	-0.693	-0.612	1.57 (inactive)	0.162	2.3 (inactive)	1.08 (inactive)	-0.34 (inactive)	0.278 (inactive)	0.411	2.35 (inactive)	-0.978 (inactive)	1.75
CC(=O)NCCCC[C@@H]1NC(=O)[C@@H]2C[C@H](C(=O)NCCCCCCN(C)C)[C@H](c3ccc(O)cc3)N2C1=O	0.336	-0.849 (inactive)	0.0043 (inactive)	-1.19 (inactive)	1.24	0.982	1.49	1.52	1.43	1.03 (inactive)	-0.0619	1.19 (inactive)	-1.12 (inactive)	-2.63 (inactive)	-2.32 (inactive)	-0.0253	-0.498 (inactive)	-1.45 (inactive)	0.253
CO[C@H]1COC(=O)[C@H](C)NC(=O)CC=C[C@@H](C)[C@H](NS(=O)(=O)c2ccc(C)cc2)COC(=O)CC=C[C@@H]1C	-0.0879	-0.831 (inactive)	0.429 (inactive)	-1.27 (inactive)	-0.052	-0.123	0.961	0.0627	1.38	-0.154 (inactive)	-0.232	0.868 (inactive)	0.41 (inactive)	0.229 (inactive)	0.33 (inactive)	0.356	0.734 (inactive)	0.631 (inactive)	0.971
CO[C@H]1COC(=O)[C@H](C)NC(=O)CC=C[C@@H](C)[C@H](NS(=O)(=O)c2ccc(C)cc2)COC(=O)[C@@H](OCc2ccccc2)C=C[C@@H]1C	0.0746	0.0974 (inactive)	1.06 (inactive)	-0.594 (inactive)	-0.25	-0.261	0.196	0.316	0.96	0.117 (inactive)	-0.303	0.655 (inactive)	0.637 (inactive)	0.416 (inactive)	-0.14 (inactive)	0.215	1.4 (inactive)	0.815 (inactive)	0.2
CCOC(=O)C[C@H]1[C@H](OC(=O)c2cc3ccccc3oc2=O)[C@@H](NC(=O)c2ccc3ccccc3c2)c2cc(OCCCO)ccc2N1C(=O)c1ccc2ccccc2n1	0.338	-0.574 (inactive)	9.89 (active)	-2.03 (inactive)	0.895	0.0497	0.419	0.268	0.43	2.1 (inactive)	0.19	11.1 (active)	1.42 (inactive)	0.865 (inactive)	0.868 (inactive)	0.63	0.985 (inactive)	0.873 (inactive)	2.17
O=C1OCC=C[C@H]2OC34C=CCN(Cc5ccccc5)C(=O)[C@H]3N(CCCCCO)C(=O)[C@@H]4[C@@H]12 (stereo partly specified)	-0.341	-2.93 (inactive)	-0.354 (inactive)	-0.679 (inactive)	-1.62	0.0282	-0.391	-0.605	-1.09	2.14 (inactive)	-0.44	1.52 (inactive)	-0.426 (inactive)	-0.912 (inactive)	-1.34 (inactive)	1.19	2.15 (inactive)	0.352 (inactive)	1.51
CCCNC(=O)[C@@]1(Sc2ccc(C)cc2)CC(=O)N(Cc2ccccc2Cl)[C@@H]1c1ccc(CO)cc1	0.222	-6.06 (inactive)	0.443 (inactive)	-1.43 (inactive)	0.124	0.0925	0.369	0.17	1.86	2.06 (inactive)	0.369	3.09 (inactive)	-0.114 (inactive)	-1.35 (inactive)	-0.772 (inactive)	3.71	-0.773 (inactive)	-0.99 (inactive)	-0.176
Cc1ccc(S[C@]2(C(=O)NCCN3CCOCC3)CC(=O)N(C3Cc4ccccc4C3)[C@@H]2c2ccc(CO)cc2I)cc1	-0.149	-2.98 (inactive)	0.531 (inactive)	0.174 (inactive)	-0.658	0.0756	-0.434	-0.131	-0.678	1.86 (inactive)	0.392	6.65 (inactive)	-0.0443 (inactive)	0.591 (inactive)	-0.926 (inactive)	1.22	2.05 (inactive)	-1.59 (inactive)	1.33
CCN1C(C)=C(C(=O)OC)[C@@H](c2ccccc2)N2C(=O)[C@@]3(C(=O)OC)O[C@@]12[C@@H]1C(=O)CCC[C@@H]13	0.365	-0.419 (inactive)	0.462 (inactive)	-0.51 (inactive)	-0.213	0.115	0.385	0.353	2.02	-0.128 (inactive)	-0.0518	0.732 (inactive)	-0.69 (inactive)	1.56 (inactive)	-1.11 (inactive)	0.641	0.715 (inactive)	1.11 (inactive)	0.25
